These results are taken from PubChem BioAssay (EPA / NIEHS).

Activity calls are given as the source filed them. Rule for the calls: active = hit-call score of the fitted dose curve at least 0.9, where 1 is the maximum; inactive = score below 0.9.

A short description of experiment [1]: BSK_CASM3C_SRB: Viability Assessment in the BioMAP Diversity Plus: CASM3C Assay (AID 2283050).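 Note: total protein by SRB staining as cytotoxicity measure in parallel cultures; cells exposed to compound for 24 h.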 Particulars: primary human coronary artery smooth muscle cells.
Read-out in experiment [2]: Thrombomodulin, THBD (gene 7056)
The experiment in a line: BSK_CASM3C_Thrombomodulin: BioMAP Diversity Plus: CASM3C Assay for Thrombomodulin Biomarker Activity (AID 2283051).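 Note: thrombomodulin protein level measured by ELISA 24 h after dosing.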 Particulars: primary human coronary artery smooth muscle cells; actives raise or lower the signal.

Read-out in experiment [3]: Tissue Factor, F3 (gene 2152)
The experiment in a line: BSK_CASM3C_TissueFactor: BioMAP Diversity Plus: CASM3C Assay for Tissue Factor Biomarker Activity (AID 2283052).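 Note: cell surface tissue factor protein level read by ELISA.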 As to conditions: primary human coronary artery smooth muscle cells; actives raise or lower the signal.

Read-out in experiment [4]: Interferon-gamma inducible Protein 10 (IP10), CXCL10 (gene 3627)
The experiment is described as follows: BSK_hDFCGF_IP10: BioMAP Diversity Plus: hDFCGF Assay for Interferon-gamma inducible Protein 10 (IP10) Biomarker Activity (AID 2283053). Particulars: primary human foreskin fibroblasts; actives raise or lower the signal. The essentials:
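ELISA quantification of IP-10 after a 24 h chemical exposure of human dermal foreskin fibroblast primary cultures. Both increases and decreases versus DMSO fitted.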

Read-out in experiment [5]: Urokinase-type plasminogen activator receptor (uPAR), PLAUR (gene 5329)
The experiment is described as follows: BSK_CASM3C_uPAR: BioMAP Diversity Plus: CASM3C Assay for Urokinase-type plasminogen activator receptor (uPAR) Biomarker Activity (AID 2283054).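 Note: cell-surface uPAR protein level quantified by ELISA.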 As to conditions: primary human coronary artery smooth muscle cells; actives raise or lower the signal.

Read-out in experiment [6]: Vascular cell adhesion molecule 1 (VCAM1), VCAM1 (gene 7412)
The experiment is described as follows: BSK_CASM3C_VCAM1: BioMAP Diversity Plus: CASM3C Assay for Vascular cell adhesion molecule 1 (VCAM1) Biomarker Activity (AID 2283055).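 Note: VCAM-1 protein level quantified by ELISA on the cells.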 As to conditions: primary human coronary artery smooth muscle cells; actives raise or lower the signal.

Read-out in experiment [7]: Epidermal growth factor receptor (EGFR), EGFR (gene 1956)
The experiment in a line: BSK_hDFCGF_EGFR: BioMAP Diversity Plus: hDFCGF Assay for Epidermal growth factor receptor (EGFR) Biomarker Activity (AID 2283057). Particulars: primary human foreskin fibroblasts; actives raise or lower the signal. Summed up:
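EGFR levels by ELISA in human dermal fibroblast cultures, 24 h post-treatment, fitted bidirectionally versus DMSO. Parallel wells stained with sulforhodamine B to detect overt cytotoxicity.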

Read-out in experiment [8]: Interleukin-8 (IL8), CXCL8 (gene 3576)
The experiment in a line: BSK_hDFCGF_IL8: BioMAP Diversity Plus: hDFCGF Assay for Interleukin-8 (IL8) Biomarker Activity (AID 2283058). As to conditions: primary human foreskin fibroblasts; actives raise or lower the signal. The essentials: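 Cells used are human skin primary fibroblasts. Chemical is added, cultures run 24 h, then IL-8 is quantified by ELISA, and gain or loss versus DMSO control is fitted in both directions.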

Experiment [9] is described as follows: BSK_hDFCGF_Proliferation: Cell Proliferation Assessment in the BioMAP Diversity Plus: hDFCGF Assay (AID 2283059).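 Note: curves fitted for both rise and fall of signal versus DMSO baseline.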 Particulars: primary human foreskin fibroblasts. Summed up:
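This proliferation readout used SRB total-protein staining of human foreskin fibroblasts […], normalized to DMSO with bidirectional curve fitting.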

Read-out in experiment [10]: Macrophage colony-stimulating factor (MCSF), CSF1 (gene 1435)
The experiment is described as follows: BSK_hDFCGF_MCSF: BioMAP Diversity Plus: hDFCGF Assay for Macrophage colony-stimulating factor (MCSF) Biomarker Activity (AID 2283060). As to conditions: primary human foreskin fibroblasts; actives raise or lower the signal. The essentials: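 Primary human foreskin fibroblasts dosed with chemical; 24 h later, M-CSF quantified by ELISA; curves fitted in both directions vs DMSO negative control.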

Experiment [11] in a line: BSK_hDFCGF_SRB: Viability Assessment in the BioMAP Diversity Plus: hDFCGF Assay (AID 2283061).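 Note: cells exposed to compound for 24 h before the read.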 Particulars: primary human foreskin fibroblasts. The essentials:
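Readout is SRB absorbance at 560 nm, reflecting total protein in parallel cultures of human foreskin fibroblasts harvested 24 h after chemical dosing. Activity was fitted bidirectionally relative to DMSO.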

Read-out in experiment [12]: TIMP metallopeptidase inhibitor 1 (TIMP1), TIMP1 (gene 7076)
The experiment is described as follows: BSK_hDFCGF_TIMP1: BioMAP Diversity Plus: hDFCGF Assay for TIMP metallopeptidase inhibitor 1 (TIMP1) Biomarker Activity (AID 2283062). As to conditions: primary human foreskin fibroblasts; actives raise or lower the signal. Summed up: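 Human skin fibroblasts (primary), hDFCGF system; compound exposure 24 h; TIMP-1 by ELISA; bidirectional fit vs DMSO negative control; overt cytotoxicity by SRB in parallel wells.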

Read-out in experiment [13]: Monokine induced gamma interferon (MIG), CXCL9 (gene 4283)
The experiment in a line: BSK_hDFCGF_MIG: BioMAP Diversity Plus: hDFCGF Assay for Monokine induced gamma interferon (MIG) Biomarker Activity (AID 2283063). Particulars: primary human foreskin fibroblasts; actives raise or lower the signal. The essentials: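 Chemicals were added to primary human foreskin fibroblast cultures, which were sampled 24 h later. MIG levels were then quantified by ELISA and responses fitted in both directions relative to DMSO.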

Read-out in experiment [14]: Matrix Metallopeptidase 1 (MMP1), MMP1 (gene 4312)
The experiment in a line: BSK_hDFCGF_MMP1: BioMAP Diversity Plus: hDFCGF Assay for Matrix Metallopeptidase 1 (MMP1) Biomarker Activity (AID 2283064). As to conditions: primary human foreskin fibroblasts; actives raise or lower the signal. The essentials:
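Human foreskin fibroblasts exposed to chemical for 24 h; MMP1 detected by ELISA, with DMSO as baseline for bidirectional fitting.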

Read-out in experiment [15]: Vascular cell adhesion molecule 1 (VCAM1), VCAM1 (gene 7412)
The experiment in a line: BSK_hDFCGF_VCAM1: BioMAP Diversity Plus: hDFCGF Assay for Vascular cell adhesion molecule 1 (VCAM1) Biomarker Activity (AID 2283065).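 For AC50: VCAM-1 protein level quantified by ELISA after 24 h chemical exposure.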 Particulars: primary human foreskin fibroblasts; actives raise or lower the signal. The essentials: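 Human foreskin fibroblast primary cells, chemical exposure 24 h; VCAM-1 by ELISA; bidirectional fit, DMSO = negative control/baseline.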

Read-out in experiment [16]: Plasminogen activator inhibitor-1 (PAI1), SERPINE1 (gene 5054)
The experiment is described as follows: BSK_hDFCGF_PAI1: BioMAP Diversity Plus: hDFCGF Assay for Plasminogen activator inhibitor-1 (PAI1) Biomarker Activity (AID 2283066). As to conditions: primary human foreskin fibroblasts; actives raise or lower the signal. The essentials:
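PAI-1 levels in human dermal foreskin fibroblasts were quantified by ELISA 24 h after dosing, with gain or loss analysed against DMSO. Overt cytotoxicity was checked by sulforhodamine B total-protein staining in parallel cultures.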

Read-out in experiment [17]: Intercellular Adhesion Molecule 1 (ICAM1), ICAM1 (gene 3383)
The experiment in a line: BSK_KF3CT_ICAM1: BioMAP Diversity Plus: KF3CT Assay for Intercellular Adhesion Molecule 1 (ICAM1) Biomarker Activity (AID 2283067). As to conditions: primary human keratinocytes with fibroblasts; actives raise or lower the signal. Summed up:
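ICAM-1 levels are measured by ELISA 24 h after dosing a primary human co-culture of keratinocytes and foreskin fibroblasts. Activity in either direction is fitted relative to DMSO vehicle.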

Read-out in experiment [18]: Interferon-gamma inducible Protein 10 (IP10), CXCL10 (gene 3627)
The experiment in a line: BSK_KF3CT_IP10: BioMAP Diversity Plus: KF3CT Assay for Interferon-gamma inducible Protein 10 (IP10) Biomarker Activity (AID 2283068). As to conditions: primary human keratinocytes with fibroblasts; actives raise or lower the signal. The essentials:
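Signal is secreted/surface IP-10 by ELISA in a human primary skin co-culture of keratinocytes and foreskin fibroblasts, taken 24 h post-dosing; DMSO served as negative control.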

Experiment [19] is described as follows: BSK_KF3CT_SRB: Viability Assessment in the BioMAP Diversity Plus: KF3CT Assay (AID 2283069).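 Note: read 24 h after compound addition; fitted for both signal gain and loss against DMSO baseline.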 As to conditions: primary human keratinocytes with fibroblasts. The essentials:
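Overt cytotoxicity is assessed as total protein by sulforhodamine B staining in parallel human skin co-cultures at 24 h after dosing. DMSO serves as negative control and baseline.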

Read-out in experiment [20]: Collagen III, COL3A1 (gene 1281)
The experiment in a line: BSK_hDFCGF_CollagenIII: BioMAP Diversity Plus: hDFCGF Assay for Collagen III Biomarker Activity (AID 2283056). Particulars: primary human foreskin fibroblasts; actives raise or lower the signal. The essentials: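 ELISA read-out of collagen III from human skin fibroblast cultures sampled 24 h post-dosing. Values were derived by bidirectional fitting relative to the DMSO vehicle control.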

In general, AC50 refers to the concentration giving half of the maximal activity seen. `C[Si](Cn1cncn1)(c1ccc(F)cc1)c1ccc(F)cc1`: the result in experiment [1], in [3], in experiment [4], in experiment [5], in [6] and in experiment [7] was inactive. In addition, the outcome in [8], in experiment [9], in experiment [10], in experiment [11], in [12] and in experiment [13] was inactive. The outcome in experiment [14], in [15], in [16], in experiment [17], in experiment [18] and in experiment [19] was inactive. Besides, the AC50 in experiment [2] was 7.8 µM (active).

With `CCc1cccc(CC)c1N(COC)C(=O)CCl`, the outcome in [1], in experiment [2], in [3], in experiment [5], in [6] and in experiment [7] was inactive. Further, the result in experiment [12], in experiment [14], in experiment [16], in experiment [17], in experiment [18] and in experiment [19] was inactive. The AC50 was 11.2 µM (active) in experiment [4]; 13.8 µM (active) in experiment [9]; 18.9 µM (active) in [10]; 24 µM (active) in experiment [11]; 10.1 µM (active) in experiment [13]; 8.35 µM (active) in experiment [15].

On to `Nc1nc(N)nc(NC2CC2)n1`, for which the outcome in experiment [1], in [2], in [3], in [4], in [5] and in [6] was inactive. The result in experiment [7], in experiment [9], in [10], in experiment [11], in experiment [12] and in experiment [13] was inactive. In addition, the result in experiment [14], in experiment [15], in experiment [16], in experiment [17], in [18] and in experiment [19] was inactive.

Take `CCOP(=S)(OCC)OC(Cl)C(Cl)(Cl)Cl` (centres undefined): the result in experiment [1], in [3], in experiment [5], in [6], in experiment [7] and in experiment [8] was inactive. The outcome in experiment [9], in [11], in experiment [12], in experiment [13], in experiment [14] and in experiment [16] was inactive. The outcome in experiment [17] and in experiment [18] was inactive. Also, the AC50 in experiment [2] was 11.4 µM (active); in experiment [4] it was 26.3 µM (active); in experiment [10] it was 31.8 µM (active); in experiment [15], 29.4 µM (active); in experiment [19] it was 26.7 µM (active).

Take `CC(C)=CC1C(C(=O)OCN2C(=O)C3=C(CCCC3)C2=O)C1(C)C` (centres undefined): the outcome in experiment [1], in [2], in experiment [3], in experiment [5], in experiment [7] and in [12] was inactive. In addition, the outcome in experiment [14], in [17], in experiment [18] and in [19] was inactive. Also, the AC50 is 30.1 µM (active) in experiment [4]; 13.6 µM (active) in experiment [6]; 15.5 µM (active) in experiment [9]; 27.6 µM (active) in experiment [10]; 30.7 µM (active) in [11]; 33.5 µM (active) in experiment [13]. In addition, the AC50 is 25.8 µM (active) in [15] and 30.7 µM (active) in [16].

As for `CNC(=O)Oc1cccc2c1OC(C)(C)O2`, the result in experiment [1], in experiment [2], in experiment [3], in experiment [4], in experiment [5] and in experiment [6] was inactive. Besides, the result in experiment [9], in [10], in experiment [11], in [12], in experiment [13] and in [14] was inactive. The result in experiment [15], in experiment [16], in experiment [17], in experiment [18] and in experiment [19] was inactive. Further, in experiment [7], the AC50 is 12.2 µM (active).

For the molecule `CCOP(=S)(OCC)SCCSCC`, the outcome in experiment [1], in experiment [2], in experiment [3], in experiment [5], in experiment [6] and in experiment [20] was inactive. The outcome in experiment [7], in [8], in experiment [9], in [10], in experiment [11] and in [12] was inactive. Moreover, the result in [13], in experiment [14], in [16], in [17] and in experiment [19] was inactive. In addition, the AC50 was 36.9 µM (active) in [15] and 37 µM (active) in [18].
